Active and inactive are the calls of the source. Entries that show only a call come without a potency. Calls come from the whole dose curve; as a rule, active = well fitted curve in the direction sought with a large enough effect; inconclusive = small, poorly fitted or top-dose-only effect, or another doubt; inactive = no such curve, though single readings can be large or run the other way.
Potency is the fitted concentration of half-maximal effect.

For this assay, the target named is alpha-glucosidase (Oryza sativa, rice) (UniProt Q653V4). The assay is described as follows: Counterscreen for Glucocerebrosidase Inhibitors: qHTS Assay for Rice alpha-Glucosidase at pH 5.0 (AID 997). The conditions noted are these: rice alpha-glucosidase enzyme activity; series mostly up to 76.9 µM. From the text: NIH Chemical Genomics Center [NCGC]
NIH Molecular Libraries Screening Centers Network [MLSCN]
PI Name: Zheng, Wei [NIH]
Alpha-glucosidase is responsible for hydrolysis of terminal, non-reducing 1,4-linked alpha-D-glucose residues with release of alpha-D-glucose. It is a lysosomal hydrolase that is required for the degradation of a small percentage (1-3%) of cellular glycogen in human. Deficiency of this enzyme results in glycogen-storage disease type II (GSDII), also referred to as Pompe disease, an autosomal recessive disorder. Structurally normal glycogen is accumulated in lysosomes and cytoplasm in affected patients, primarily in muscle tissues. Excessive glycogen storage within lysosomes may interrupt normal functioning of other organelles and leads to cellular injury. In turn, this leads to enlargement and dysfunction of the entire organ involved (eg, cardiomyopathy and muscle weakness).
It has reported that the improper folding and trafficking of alpha-glucosidase resulted from the genetic mutations may account for a significant number of Prope patients. […] We optimized this alpha-glucosidase assay in 1536-well plate format for identifying the novel small molecule inhibitors with the structures other than the sugar analogs in order to develop the new pharmacological chaperones.
NCGC Assay Protocol Summary:
This is a fluorogenic enzyme assay with 4-methylumbelliferyl-alpha-D-pyranoside as the substrate and rice alpha-glucosidase as the enzyme preparation. Upon the hydrolysis of this fluorogenic substrate, the resulting product, 1. 4-methyllumbelliferone, can be excited at 365 nm and emits at 440 nm which can be detected by a standard fluorescence plate reader. Data were normalized to the controls for basal activity (without enzyme) and 100% activity (with enzyme). In the AC50 values were determined from concentration-response data modeled with the standard Hill equation.
Assay buffer: 50 mM citric acid, 0.005% Tween-20, pH 5.0. (pH 5.0 is an optimal condition for this enzyme assay)
1536-well assay protocol for the human alpha-glucosidase:
(1) Add 2 ul/well of enzyme (4 nM final)
(2) Add 23 nL compounds in DMSO solution. The final titration was 0.7 nM to 77 uM.
(3) Add 1 ul of substrate (400 uM final)
(4) Incubate at room temperature for 20 min.
(5) Add 2 ul stop solution (1M NaOH and 1M Glycine mixture, pH 10)
(6) Detect the assay plate in a ViewLux plate reader (PerkinElmer) with Ex=365 nm and Em=440nm.
Keywords: Alpha-glucosidase, Prope Disease, pharmacological chaperone, chaperone therapy, high throughput screening, alpha-glucosidase inhibitor, MLSMR, MLSCN, NIH Roadmap, qHTS and NCGC
Consider `CC(C)[C@@H]1NC(=O)[C@H](CCCCN)NC(=O)[C@H](Cc2c[nH]c3ccccc23)NC(=O)[C@H](Cc2ccc(O)cc2)NC(=O)[C@H](C)N(C)C(=O)[C@H](Cc2ccccc2)NC1=O`, for which the Potency entry is “inactive”.
Next, `CSc1nc(N)c2ncn([C@@H]3O[C@@H](COP(=O)(O)OP(=O)(O)OP(=O)(O)O)[C@@H](O)[C@H]3O)c2n1`: “inactive”.
Next, `CC(C)(C)c1onc(OCP(=O)(O)O)c1C[C@@H](N)C(=O)O`: “inactive”; `C[C@H](N)C(=O)OC(C)(C)Cc1ccc(Cl)cc1`: “inactive”.
As to `COc1cc2c(cc1OC)[C@H](c1ccccc1)CN(C)CC2`, the Potency entry was “inactive”.
For `CC[C@@H](CO)Nc1nc(NCc2ccccc2)c2ncn(C(C)C)c2n1` the value was “inactive”; for `CN1[C@@H]2CC[C@H]1CC(NC(=O)c1nn(C)c3ccccc13)C2` (stereo not given in full), “inactive”.
Next, `COc1cc2nc(N3CCN(C(=O)OCc4ccccc4)[C@H](C(=O)NC(C)(C)C)C3)nc(N)c2cc1OC`: “inactive”; `O=[N+]([O-])c1ccc(CSc2ncnc3c2ncn3[C@@H]2O[C@@H](CO)[C@@H](O)[C@H]2O)cc1`: “inactive”; `CCCC[S@@](=N)(=O)CC[C@@H](N)C(=O)O`: “inactive”.
For `O=C(O)CCCC[C@H]1CCSS1` the value was “inactive”.
For `C[C@@H]1C(=O)N(C)C(=O)c2nc[nH]c21`, the Potency entry is “inactive”.
Next, `CCCC[C@]1(C2CCCC2)Cc2cc(OCC(=O)O)c(Cl)c(Cl)c2C1=O`: “inactive”; `OC[C@@H]1O[C@@H](n2cnc3c(NC4CCCC4)ncnc32)[C@@H](O)[C@H]1O`: “inactive”.
For `OC[C@@H]1O[C@H](O)[C@@H](Cl)[C@H](O)[C@@H]1O` the value was “inactive”; for `CC(C)[C@H]1C(=O)C(C(N)=O)=C(O)[C@]2(O)C(=O)C3=C(O)c4c(O)ccc(N(C)C)c4C[C@H]3C[C@@H]12`, “inactive”.
Next, `CC[C@@H]1CN2CCc3cc(OC)c(OC)cc3[C@H]2C[C@@H]1C[C@@H]1NCCc2cc(OC)c(OC)cc21`: “inactive”.
In the case of `NC(=O)C1=CN([C@@H]2O[C@@H](COP(=O)(O)OP(=O)(O)OC[C@@H]3O[C@H](n4cnc5c(N)ncnc54)[C@@H](OP(=O)(O)O)[C@@H]3O)[C@H](O)[C@@H]2O)C=CC1`, the Potency entry was “inactive”.
For `CCCCC/C=C\C[C@H](O)/C=C\c1cccc(C[C@H](O)CCCCO)n1` the value was “inactive”; for `NC[C@H](O)C1CCCCCCC1`, “inactive”; for `OC[C@@H]1O[C@@H](n2cnc3c(NC4CCCCC4)ncnc32)[C@@H](O)[C@H]1O`, “inactive”.
Consider `O=C(O)CC[C@@H](NC(=O)c1ccccc1C(=O)O)C(=O)O`, for which the Potency result was “inactive”.
Consider `C[C@@H](C(=O)O)c1ccc(C[C@@H]2CCCC2=O)cc1`, for which the Potency entry was “inactive”.
For `NC(=O)c1ncn([C@@H]2O[C@@H](CO)[C@@H](O)[C@H]2O)c1O` the value was “inactive”.
For the compound `CC1(C)CCC(NC(=O)[C@H](N)CCC(=O)O)CC1`, the Potency entry was “inactive”.
For `OC[C@@H]1NC[C@@H](O)[C@@H](O)[C@H]1O` the value was 0.0794 µM (active); for `C=CCN1CCc2c(cc(O)c(O)c2Cl)[C@H](c2ccccc2)C1`, “inactive”.
For `CC[C@H](C)[C@@H]1O[C@]2(CC[C@@H]1C)C[C@H]1C[C@H](CC=C(C)[C@@H](O[C@H]3C[C@H](OC)[C@H](O[C@H]4C[C@H](OC)[C@H](O)[C@H](C)O4)[C@H](C)O3)[C@@H](C)C=CC=C3CO[C@@H]4[C@@H](O)C(C)=C[C@H](C(=O)O1)[C@@]34O)O2` the value was “inactive”; for `CC(=O)[C@@H]1CC[C@@H]2[C@@H]3CC=C4C[C@H](OS(=O)(=O)O)CC[C@@]4(C)[C@H]3CC[C@]21C`, “inactive”; for `OC[C@@H]1O[C@@H](n2cnc3c(N[C@@H]4C[C@@H]5CC[C@H]4C5)ncnc32)[C@@H](O)[C@H]1O`, “inactive”.
Next, `C[C@@H](CN1CCC(Cc2ccccc2)CC1)[C@H](O)c1ccc(O)cc1`: “inactive”.
In the case of `Nc1c2c(nc3ccccc13)CCC[C@H]2O`, the Potency result is “inactive”.
For `CC[C@H]1C(=O)OC[C@H]1Cc1cncn1C` the value was “inactive”.
Next, `CC(C)(C)[C@@]1(O)CCN2C[C@@H]3c4ccccc4CCc4cccc(c43)[C@@H]2C1`: “inactive”.
For `O=C(O)/C=C\c1cnc[nH]1` the value was “inactive”; for `Nc1ccc(CCNc2ncnc3c2ncn3[C@@H]2O[C@@H](CO)[C@H](O)[C@@H]2O)cc1`, “inactive”; for `Nc1ncnc2c1nc(Sc1ccc(Cl)cc1)n2[C@@H]1O[C@H]2COP(=O)(O)O[C@@H]2[C@H]1O`, “inactive”.
For the compound `C[C@@H]1O[C@@H](n2cc(F)c(=O)[nH]c2=O)[C@H](O)[C@@H]1O`, the Potency entry is “inactive”.
Turning to `CNC(=O)[C@@H]1O[C@@H](n2cnc3c(N)ncnc32)[C@@H](O)[C@H]1O`, the Potency entry was “inactive”.
For `Nc1nc(Cl)nc2c1ncn2[C@@H]1O[C@@H](CO)[C@@H](O)[C@H]1O` the value was “inactive”.

(Values after PubChem BioAssay (NCATS).)
